Measurements from PubChem BioAssay (NCATS).
Values joined by “and” are separate entries in the source; they are usually repeats but may differ in a detail not shown here. Equal values may be shown once. Results filed as inconclusive are left out. Unmarked numbers belong to inactive results. Active and inactive are the calls of the source. Calls come from the whole dose curve; as a rule, active = well fitted inhibition curve with a large enough effect; inconclusive = small, poorly fitted or top-dose-only effect; inactive = flat fitted curve, though single readings scatter.

Tests used:
KB-3-1 = test: Cytotoxic Profiling of Annotated Libraries Using Quantitative High-Throughput Screening (AID 1296008); settings: Five cell lines viability, CellTiter-Glo ATP luminescence, 48-72 h; max response: hits give low values; for max response: % is set by controls: 0 for no effect and ±100 for the full control effect
Outline: (§1)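 Cytotoxicity was measured as CellTiter-Glo ATP luminescence, read after 10 min at room temperature. Compound treatment of the cells lasted 48 or 72 hr at 37 degrees Celsius in a qHTS format.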

HaCat [1] = test: as above; settings: Five cell lines viability, CellTiter-Glo ATP luminescence, 48-72 h; max response: hits give low values
Outline: as §1

NIH3T3 = test: as above; settings: Five cell lines viability, CellTiter-Glo ATP luminescence, 48-72 h; max response: hits give low values
Outline: as §1

HACAT [2] = test: qHTS assay to identify novel small-molecules to repurpose for Merkel cell carcinoma treatment (AID 1296009); settings: MCC and control cell lines, CellTiter-Glo viability, 72 h; at 44.8 µM (top of the series) unless noted; note: potency is the fitted concentration of half-maximal effect
Outline: (§2)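 Cell viability measured by CellTiter-Glo following 72 hr compound treatment at 37 degree celsius, with NPC and MIPE libraries tested in 8- and 11-point concentration series.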

TAB165 = test: qHTS profiling for inhibitors of Plasmodium falciparum proliferation (AID 504749); note: potency is the fitted concentration of half-maximal effect; settings: P. falciparum in erythrocytes, SYBR Green DNA, 72 h; series mostly up to 28.7 µM
Outline: (§3)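 In a 72 h erythrocytic culture (37 C, humidified, 5% CO2) at 2.5% hematocrit and 0.3% starting parasitemia, compounds were tested; SYBR Green I in detergent lysis buffer stained parasite DNA overnight.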

W2 = test: as above; settings: P. falciparum in erythrocytes, SYBR Green DNA, 72 h; series mostly up to 28.7 µM
Outline: as §3

HEK293T = test: qHTS assay to identify novel small-molecules to repurpose for Merkel cell carcinoma treatment (AID 1296009); settings: MCC and control cell lines, CellTiter-Glo viability, 72 h; note: potency is the fitted concentration of half-maximal effect
Outline: as §2
Note: nearly all actives have a fitted effect of over 60% in size.

In the case of `O=S(O)CNc1ccc(S(=O)(=O)c2ccc(NCS(=O)O)cc2)cc1`, the max response (KB-3-1) is reported as -17.8%.

With `O=C(Nc1ccccc1)N1CCN(c2nc(-c3ccccc3)ns2)CC1` the outcome (HaCat [1]) was “inactive”, the max response (NIH3T3) was -11.1% and the outcome (HACAT [2]) was “inactive”.

Work on `COC(=O)C1=C(C)NC(C)=C(C(=O)O[C@H]2CCN(Cc3ccccc3)C2)[C@H]1c1cccc([N+](=O)[O-])c1` yielded a max response (KB-3-1) of -25.4%.

Compound `C=C1C(=C/C=C2\CCC[C@]3(C)[C@@H]([C@H](C)CCCC(C)(C)O)CC[C@@H]23)C[C@@H](O)C[C@@H]1O` has a max response (KB-3-1) of 4.02%.

`CCC(C)(OC(C)=O)C(=O)O[C@H]1[C@H](OC(C)=O)[C@]2(CO)[C@H](O)[C@H](O)[C@]3(C)C(=CCC4[C@@]5(C)CC[C@H](O[C@@H]6O[C@H](C(=O)O)[C@@H](O)[C@H](O[C@@H]7OC[C@H](O)[C@H](O[C@@H]8OC[C@H](O)[C@H](O)[C@H]8O)[C@H]7O)[C@H]6O[C@@H]6O[C@H](CO)[C@@H](O)[C@H](O)[C@H]6O)C(C)(C)C5CC[C@]43C)[C@@H]2CC1(C)C` (stereo partly drawn) showed a max response (KB-3-1) of -16.4%.

In the case of `CSCC[C@H](NC(=O)[C@H](Cc1ccc(OS(=O)(=O)O)cc1)NC(=O)[C@@H](N)CC(=O)O)C(=O)NCC(=O)N[C@@H](Cc1c[nH]c2ccccc12)C(=O)N[C@@H](CCSC)C(=O)N[C@@H](CC(=O)O)C(=O)N[C@@H](Cc1ccccc1)C(N)=O`, the max response (KB-3-1) is reported as -5.26% and -10.7%.

For `C#CCOc1ccc2c(c1)c(-c1ccc(C(C)C)cc1)nc(=O)n2C(C)C`, the outcome (HaCat [1]) was “inactive”, the max response (NIH3T3) was -1.76% and the outcome (HACAT [2]) was “inactive”.

`CCCC(=O)N1CCCN(c2nc(N)c3cc(OC)c(OC)cc3n2)CC1` was tested, and the max response (KB-3-1) was -12.4%.

In the case of `O=S(=O)(c1ccc(Cl)cc1)N1CCN(c2ccnc3cc(Cl)ccc23)CC1`, the outcome (HaCat [1]) is reported as “inactive”, the max response (NIH3T3) is reported as 3.17% and the outcome (HACAT [2]) is reported as “inactive”.

`CN(C(=O)CO)c1c(I)c(C(=O)NCC(O)CO)c(I)c(C(=O)NCC(O)CO)c1I` (stereo not drawn) was tested, and the max response (KB-3-1) was 5.16%.

`COc1cc2[nH]c(C)c(CCN3CCN(c4ccccc4)CC3)c2cc1OC` gave a max response (KB-3-1) of -9.43%.

In the case of `CCCCCCCCCCCCCCCCCC(=O)OCCO`, the max response (KB-3-1) is reported as -9.35%.

`CCCCCCCCCC(=O)O` gave a max response (KB-3-1) of -12.8%.

In the case of `CCN(CC)c1ccc(N=Nc2ccc(S(=O)(=O)N(C)C)cc2)c(S(=O)(=O)NCC[n+]2ccccc2)c1`, the max response (KB-3-1) is reported as -15.2%.

In the case of `Cc1cc(C)nc(SCC(=O)Nc2ncc(Cc3cccc4ccccc34)s2)n1`, the outcome (HaCat [1]) is reported as “inactive”, the max response (NIH3T3) is reported as -0.172% and the outcome (HACAT [2]) is reported as “inactive”.

Compound `CC(CN(C)C)CN1c2ccccc2S(=O)(=O)c2ccccc21` (stereo not drawn) has a max response (KB-3-1) of 23.6%.

`CCCCC(=O)O` was tested, and the max response (KB-3-1) was -12.9% and -9.7%.

With `COc1cc(CCc2ccc(OCC=C(C)C)cc2)cc(OC)c1OC` the outcome (HaCat [1]) was “inactive”, the max response (NIH3T3) was -1.52% and the outcome (HACAT [2]) was “inactive”.

Compound `NC(=O)C[C@@H](N)C(=O)O` has a max response (KB-3-1) of -17.1%.

`C=C1CC[C@@H]2[C@](C)(CO)[C@H](O)CC[C@@]2(C)[C@@H]1/C=C/C1=CCOC1=O` was tested, and the outcome (HaCat [1]) was “inactive”, the max response (NIH3T3) was -1.38% and the outcome (HACAT [2]) was “inactive”.

With `N#Cc1ccc(-c2ccc(S(=O)(=O)Nc3cccc(N)n3)cc2)cc1` the outcome (HaCat [1]) was “inactive”, the max response (NIH3T3) was -2.42% and the outcome (HACAT [2]) was “inactive”.

With `COC1C(O)C(OC2CCC3(C)C(CCC45CCC6C7(COC(=O)C7)OC4(O)C6(C)CCC35)C2)OC(C)C1OC1OC(CO)C(OC2OC(CO)C(O)C(O)C2O)C(O)C1O` (stereo not drawn) the outcome (HaCat [1]) was “inactive”, the max response (NIH3T3) was 1.1% and the outcome (HACAT [2]) was “inactive [at 9.27 µM]”.

For `CN[C@@H]1CCc2[nH]c3ccc(C(N)=O)cc3c2C1`, the max response (KB-3-1) was -3.81%.

In the case of `CC(=O)OC[C@]12[C@H](OC(C)=O)C(=O)[C@@H]3[C@@H](O)[C@@]14O[C@@]3(C)COC(=O)c1cccnc1[C@@H](C)[C@H](C)C(=O)O[C@@H]([C@H](O)[C@@H]2OC(C)=O)[C@]4(C)O`, the outcome (HaCat [1]) is reported as “inactive”, the max response (NIH3T3) is reported as -17.4% and the outcome (HACAT [2]) is reported as “inactive [at 17.4 µM]”.

In the case of `CC1(C)S[C@@H]2[C@H](NC(=O)C(C(=O)Oc3ccc4c(c3)CCC4)c3ccccc3)C(=O)N2[C@H]1C(=O)O` (stereo partly drawn), the max response (KB-3-1) is reported as 21.3%.

`O=C(Cn1c(=O)sc2ccc(Cl)cc21)N1CCN(CCO)CC1` showed a max response (KB-3-1) of 2.82%.

In the case of `C/C=C\NC(=O)C1NC(=O)C(CC(N)=O)NC(=O)C(NC(=O)C(=O)C(C)CC)Cc2ccc(O)c(c2)-c2cccc3c2NC(=O)C3(O)C1O` (stereo not drawn), the outcome (HaCat [1]) is reported as “inactive”, the max response (NIH3T3) is reported as -19% and the outcome (HACAT [2]) is reported as “inactive [at 17.4 µM]”.

Work on `CCCCc1cc2c(=O)c(C(=O)OC)c[nH]c2cc1OCc1ccccc1` yielded a max response (KB-3-1) of -10.6%.

For `C=CCNC1=C2C[C@@H](C)C[C@H](OC)[C@H](O)[C@@H](C)/C=C(\C)[C@H](OC(N)=O)[C@@H](OC)/C=C\C=C(/C)C(=O)NC(=CC1=O)C2=O`, the Potency (TAB165) was 1410 nM (active) and the Potency (W2) was 1200 nM (active).

`CCCOc1ccc2nc(NC(=O)OC)sc2c1` was tested, and the Potency (TAB165) was “inactive” and the Potency (W2) was “inactive”.

With `C[C@H](Oc1cc(-n2cnc3ccc(CN4CCN(C)CC4)cc32)sc1C(N)=O)c1ccccc1C(F)(F)F` the Potency (HEK293T) was 1300 nM (active).
